Reference: PubChem BioAssay (NCI)
The panel holds about 79,000 compounds, 15% with a hit somewhere; the sample as a whole holds those more often. A number with no mark means an inactive call. The source made the active and inactive calls. No stated cut-off is given here; in the data, active means growth inhibition above about 70%; inactive means the rest. Residues, ends and D or L forms follow the SMILES beside them. *: point of attachment. Fmoc = O=C(OCC1c2ccccc2-c2ccccc21)*; Boc = CC(C)(C)OC(=O)*

Assay: NCI Yeast Anticancer Drug Screen. Data for the sgs1 strain (AID 173);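 further: 0% = growth of vehicle-only control cultures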
Details: S. cerevisiae sgs1 mutant, at 11.0 µM, stronger effect = higher value
Outline: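 Relative growth inhibition, referenced to vehicle, was determined in a yeast strain with a defined alteration affecting DNA damage repair or cell cycle control after compound exposure.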

| SMILES | growth inhibition |
| --- | --- |
| CC(C)C(=O)CC(Sc1ccc(N)cc1)c1ccccc1 (stereo not given) | 22% |
| CC(C)OP(=O)(OC(C)C)/C(Cl)=N/Nc1ccc([N+](=O)[O-])cc1 | 94% (active) |
| O=[N+]([O-])c1cc(Cl)ccc1S(=O)(=O)c1ccc(Cl)cc1[N+](=O)[O-] | 35% |
| CCCCCCNCCCNc1c2cc(OC)ccc2nc2cccc([N+](=O)[O-])c12 | 88% (active) |
| N#CCC(=O)N/N=C(\c1ccccc1)C(c1ccccc1)C1(O)C(=O)Nc2c(Cl)ccc(Cl)c21 (stereo not given) | 1% |
| CN(C)CCNCCCNc1c2ccccc2nc2cccc([N+](=O)[O-])c12 | 76% (active) |
| CCC[CH2][Ge]([CH2]CCC)([CH2]CCC)[O]C(=O)C(O)c1ccccc1 (stereo not given) | 28% |
| COc1ccc(-c2cc(-c3cc(C)cc(Cl)c3O)nc3[nH]c(=S)[nH]c(=S)c23)cc1 | -1% |
| O=[N+]([O-])c1ccc(/C=C\c2ccc3c(c2)OCO3)c([N+](=O)[O-])c1 | 9% |
| O=C1c2ccccc2N2OC3(N4CCCC4)CCCCC3C12c1ccccc1 (stereo not given) | 7% |
| CC(C)OC(=O)NNc1cc(Cl)ccc1Cl | 44% |
| Cc1oc2ccccc2c(=O)c1Cn1nnc2ccccc21 | 2% |
| CC1(C)OC(=O)C(=Cc2ccc([N+](=O)[O-])s2)C(=O)O1 | -15% |
| CCN(CC)CCCNc1ccc([N+](=O)[O-])c2nc3ccc(OC)cc3c(NCCCN(CC)CC)c12 | 2% |
| COc1cccc(/C=C2\S/C(=N/Nc3nc(-c4ccc([N+](=O)[O-])cc4)cs3)NC2=O)c1O | 50% |
| OC(Cc1cccc2ccccc12)CN1CCC(c2ccccc2)CC1 (stereo not given) | 67% |
| C1=CCN([B-](c2ccccc2)[C+]2CCCCC2)C=C1 | 6% |
| O=[N+]([O-])c1cc[n+]([O-])c(Cl)c1 | 34% |

| SMILES | growth inhibition |
| --- | --- |
| CCCNC(=O)OCc1c(COC(=O)NCCC)c(-c2ccc(Cl)c(Cl)c2)n2c1CCC2 | 11% |
| CC1(C)CC(=O)C(C(=O)Nc2cccs2)=C(O)C1 | 38% |
| O=C(NO)c1coc2ccccc2c1=O | -2% |
| COc1ccc(C(C)c2cc3c(cc2OCC(C)=O)OCO3)cc1 (stereo not given) | -1% |
| CCS(=O)(=O)Nc1ccc(Nc2c3ccccc3nc3ccccc23)c(OC)c1 | -7% |
| O=S(=O)(c1ccccc1)N1CN2CN(C1)CN(S(=O)(=O)c1ccccc1)C2 | -23% |
| CC1=NN(C(=O)c2ccccc2O)C(=O)/C1=C/c1ccco1 | 67% |
| O=C1C=C(Br)C(=O)c2ccccc21 | 93% (active) |
| C[N+](C)([O-])CCCNc1c2ccccc2nc2cccc([N+](=O)[O-])c12 | 94% (active) |
| Cc1cccc2c(NCCCN(C)C)c3c([N+](=O)[O-])ccc(C)c3nc12 | 95% (active) |
| C[n+]1c(-c2ccc(/C=N/NC(=O)c3ccc(C(=O)N/N=C/c4ccc(-c5cn6ccccc6[n+]5C)cc4)cc3)cc2)cn2ccccc21 | 44% |
| CCN(CC)CCC(=O)Nc1ccc2sc3ccccc3c(=O)c2n1 | 15% |
| O=[N+]([O-])c1ccc2nc(=S)[nH]n2c1 | -5% |
| O=C(c1ccccc1)[C@H]1Nc2ccc(Cl)cc2[C@H]2OCCC[C@@H]12 | 18% |
| COc1cc([N+](=O)[O-])c2ncccc2c1Br | 42% |
| O=S(=O)(c1cccc(C(F)(F)F)c1)N1c2ccccc2-n2cccc2C1c1cccnc1 (stereo not given) | 73% (active) |
| CC(C)(C)OC(=O)NCCCCC(NC(=O)C(Cc1c[nH]c2ccccc12)NC(=O)OCC1c2ccccc2-c2ccccc21)C(=O)O (stereo not given) (Fmoc-Trp-Lys(Boc)-OH; configuration not given here) | 0% |

Same assay, conditions: S. cerevisiae sgs1 mutant, at 33.0 µM, stronger effect = higher value

| SMILES | growth inhibition |
| --- | --- |
| CC(C)C(=O)CC(Sc1ccc(N)cc1)c1ccccc1 (stereo not given) | 62% |
| CC(C)OP(=O)(OC(C)C)/C(Cl)=N/Nc1ccc([N+](=O)[O-])cc1 | 97% (active) |
| O=[N+]([O-])c1cc(Cl)ccc1S(=O)(=O)c1ccc(Cl)cc1[N+](=O)[O-] | 91% (active) |
| CCCCCCNCCCNc1c2cc(OC)ccc2nc2cccc([N+](=O)[O-])c12 | 95% (active) |
| N#CCC(=O)N/N=C(\c1ccccc1)C(c1ccccc1)C1(O)C(=O)Nc2c(Cl)ccc(Cl)c21 (stereo not given) | 11% |
| CN(C)CCNCCCNc1c2ccccc2nc2cccc([N+](=O)[O-])c12 | 84% (active) |
| CCC[CH2][Ge]([CH2]CCC)([CH2]CCC)[O]C(=O)C(O)c1ccccc1 (stereo not given) | 91% (active) |
| COc1ccc(-c2cc(-c3cc(C)cc(Cl)c3O)nc3[nH]c(=S)[nH]c(=S)c23)cc1 | 16% |
| O=[N+]([O-])c1ccc(/C=C\c2ccc3c(c2)OCO3)c([N+](=O)[O-])c1 | 19% |
| O=C1c2ccccc2N2OC3(N4CCCC4)CCCCC3C12c1ccccc1 (stereo not given) | 61% |
| CC(C)OC(=O)NNc1cc(Cl)ccc1Cl | 44% |
| Cc1oc2ccccc2c(=O)c1Cn1nnc2ccccc21 | 12% |
| CC1(C)OC(=O)C(=Cc2ccc([N+](=O)[O-])s2)C(=O)O1 | 48% |
| CCN(CC)CCCNc1ccc([N+](=O)[O-])c2nc3ccc(OC)cc3c(NCCCN(CC)CC)c12 | 1% |
| COc1cccc(/C=C2\S/C(=N/Nc3nc(-c4ccc([N+](=O)[O-])cc4)cs3)NC2=O)c1O | 77% (active) |
| OC(Cc1cccc2ccccc12)CN1CCC(c2ccccc2)CC1 (stereo not given) | 83% (active) |
| C1=CCN([B-](c2ccccc2)[C+]2CCCCC2)C=C1 | 92% (active) |
| O=[N+]([O-])c1cc[n+]([O-])c(Cl)c1 | 100% (active) |

| SMILES | growth inhibition |
| --- | --- |
| CCCNC(=O)OCc1c(COC(=O)NCCC)c(-c2ccc(Cl)c(Cl)c2)n2c1CCC2 | 40% |
| CC1(C)CC(=O)C(C(=O)Nc2cccs2)=C(O)C1 | 88% (active) |
| O=C(NO)c1coc2ccccc2c1=O | -2% |
| COc1ccc(C(C)c2cc3c(cc2OCC(C)=O)OCO3)cc1 (stereo not given) | -4% |
| CCS(=O)(=O)Nc1ccc(Nc2c3ccccc3nc3ccccc23)c(OC)c1 | 36% |
| O=S(=O)(c1ccccc1)N1CN2CN(C1)CN(S(=O)(=O)c1ccccc1)C2 | -24% |
| CC1=NN(C(=O)c2ccccc2O)C(=O)/C1=C/c1ccco1 | 85% (active) |
| O=C1C=C(Br)C(=O)c2ccccc21 | 99% (active) |
| C[N+](C)([O-])CCCNc1c2ccccc2nc2cccc([N+](=O)[O-])c12 | 94% (active) |
| Cc1cccc2c(NCCCN(C)C)c3c([N+](=O)[O-])ccc(C)c3nc12 | 98% (active) |
| C[n+]1c(-c2ccc(/C=N/NC(=O)c3ccc(C(=O)N/N=C/c4ccc(-c5cn6ccccc6[n+]5C)cc4)cc3)cc2)cn2ccccc21 | 74% (active) |
| CCN(CC)CCC(=O)Nc1ccc2sc3ccccc3c(=O)c2n1 | 39% |
| O=[N+]([O-])c1ccc2nc(=S)[nH]n2c1 | 0% |
| O=C(c1ccccc1)[C@H]1Nc2ccc(Cl)cc2[C@H]2OCCC[C@@H]12 | 57% |
| COc1cc([N+](=O)[O-])c2ncccc2c1Br | 42% |
| O=S(=O)(c1cccc(C(F)(F)F)c1)N1c2ccccc2-n2cccc2C1c1cccnc1 (stereo not given) | 92% (active) |
| CC(C)(C)OC(=O)NCCCCC(NC(=O)C(Cc1c[nH]c2ccccc12)NC(=O)OCC1c2ccccc2-c2ccccc21)C(=O)O (stereo not given) (Fmoc-Trp-Lys(Boc)-OH; configuration not given here) | 11% |
